# Assay results published in the supplement of paper PMC10849652.
# Of roughly 8,800 targets only a part is listed; those with a hit were picked by preference. About 0.5% of all pairs of compound and target were hits. Values without a mark were called inactive.
# Tests used:
# Assay in all cases: log2 fold change, soluble protein after heating vs DMSO (PISA); higher = thermal stabilisation; K562 lysate, 10 uM; active = over 0.2 and 3.5 SD of the protein, either way, in both replicates (recomputed)
# lapatinib = compound: CS(=O)(=O)CCNCc1ccc(-c2ccc3ncnc(Nc4ccc(OCc5cccc(F)c5)c(Cl)c4)c3c2)o1 [lapatinib]
# Outline: (§1)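 Log-two fold change in thermal stability relative to solvent controls is reported from duplicates. For each sample, crude K562 extract from dounce-homogenised pellets in PBS pH 7.4 with 1 mM MgCl2, at 1 mg/mL protein, was treated with 10 μM compound for 30 min. Aliquots heated for 3 min across 48°C-58°C were pooled, brought to 0.5% NP-40 at 4°C and cleared at 21,000xg for 90 min. The supernatant was quantified by TMTpro 16plex LC-MS/MS with channel sums equalised.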
# pictilisib = compound: CS(=O)(=O)N1CCN(Cc2cc3nc(-c4cccc5[nH]ncc45)nc(N4CCOCC4)c3s2)CC1 [pictilisib]
# Outline: as §1
# crizotinib = compound: C[C@@H](Oc1cc(-c2cnn(C3CCNCC3)c2)cnc1N)c1c(Cl)ccc(F)c1Cl [crizotinib]
# Outline: as §1
# [1] = compound: C[C@H](C1=CC=C(C=C1)C(=O)NC2=C3C=CNC3=NC=C2)N
# Outline: as §1
# duvelisib = compound: C[C@H](Nc1ncnc2nc[nH]c12)c1cc2cccc(Cl)c2c(=O)n1-c1ccccc1 [duvelisib]
# Outline: as §1
# gandotinib = compound: Cc1cc(Nc2cc(CN3CCOCC3)c3nc(C)c(Cc4ccc(Cl)cc4F)n3n2)n[nH]1 [gandotinib]
# Outline: as §1
# tozasertib = compound: Cc1cc(Nc2cc(N3CCN(C)CC3)nc(Sc3ccc(NC(=O)C4CC4)cc3)n2)n[nH]1 [tozasertib]
# Outline: as §1
# doramapimod = compound: Cc1ccc(-n2nc(C(C)(C)C)cc2NC(=O)Nc2ccc(OCCN3CCOCC3)c3ccccc23)cc1 [doramapimod]
# Outline: as §1
# bafetinib = compound: Cc1ccc(NC(=O)c2ccc(CN3CC[C@H](N(C)C)C3)c(C(F)(F)F)c2)cc1Nc1nccc(-c2cncnc2)n1 [bafetinib]
# Outline: as §1
# [2] = compound: Cc1cccc(CC(=O)N2CCc3c2ccc(-c2cn(C)c4ncnc(N)c24)c3F)n1
# Outline: as §1
# nilotinib = compound: Cc1cn(-c2cc(NC(=O)c3ccc(C)c(Nc4nccc(-c5cccnc5)n4)c3)cc(C(F)(F)F)c2)cn1 [nilotinib]
# Outline: as §1
# [3] = compound: Cc1nc(Nc2n[nH]c3c2CN(C(=O)N[C@H](CN(C)C)c2ccccc2)C3(C)C)c2sccc2n1
# Outline: as §1
# dasatinib = compound: Cc1nc(Nc2ncc(C(=O)Nc3c(C)cccc3Cl)s2)cc(N2CCN(CCO)CC2)n1 [dasatinib]
# Outline: as §1
# [4] = compound: Cc1ncc(-c2ccnc(Nc3ccc(S(C)(=O)=O)cc3)n2)n1C(C)C
# Outline: as §1
# [5] = compound: Cn1cc(-c2ccc3c(c2)CCN3C(=O)Cc2cccc(C(F)(F)F)c2)c2c(N)ncnc21
# Outline: as §1
# quisinostat = compound: Cn1cc(CNCC2CCN(c3ncc(C(=O)NO)cn3)CC2)c2ccccc21 [quisinostat]
# Outline: as §1
# tipifarnib = compound: Cn1cncc1[C@@](N)(c1ccc(Cl)cc1)c1ccc2c(c1)c(-c1cccc(Cl)c1)cc(=O)n2C [tipifarnib]
# Outline: as §1
# [6] = compound: NC(=O)Nc1cc(-c2cccc(F)c2)sc1C(=O)N[C@H]1CCCNC1
# Outline: as §1
# [7] = compound: NC(=O)c1cnc(N[C@@H]2CCCC[C@@H]2N)nc1Nc1cccc(-n2nccn2)c1
# Outline: as §1
# [8] = compound: NC1(c2ccc(-c3nc4ccn5c(=O)[nH]nc5c4cc3-c3ccccc3)cc2)CCC1
# Outline: as §1
# Chain of UniProt Q07157 (Q07157 whole entry, looked up): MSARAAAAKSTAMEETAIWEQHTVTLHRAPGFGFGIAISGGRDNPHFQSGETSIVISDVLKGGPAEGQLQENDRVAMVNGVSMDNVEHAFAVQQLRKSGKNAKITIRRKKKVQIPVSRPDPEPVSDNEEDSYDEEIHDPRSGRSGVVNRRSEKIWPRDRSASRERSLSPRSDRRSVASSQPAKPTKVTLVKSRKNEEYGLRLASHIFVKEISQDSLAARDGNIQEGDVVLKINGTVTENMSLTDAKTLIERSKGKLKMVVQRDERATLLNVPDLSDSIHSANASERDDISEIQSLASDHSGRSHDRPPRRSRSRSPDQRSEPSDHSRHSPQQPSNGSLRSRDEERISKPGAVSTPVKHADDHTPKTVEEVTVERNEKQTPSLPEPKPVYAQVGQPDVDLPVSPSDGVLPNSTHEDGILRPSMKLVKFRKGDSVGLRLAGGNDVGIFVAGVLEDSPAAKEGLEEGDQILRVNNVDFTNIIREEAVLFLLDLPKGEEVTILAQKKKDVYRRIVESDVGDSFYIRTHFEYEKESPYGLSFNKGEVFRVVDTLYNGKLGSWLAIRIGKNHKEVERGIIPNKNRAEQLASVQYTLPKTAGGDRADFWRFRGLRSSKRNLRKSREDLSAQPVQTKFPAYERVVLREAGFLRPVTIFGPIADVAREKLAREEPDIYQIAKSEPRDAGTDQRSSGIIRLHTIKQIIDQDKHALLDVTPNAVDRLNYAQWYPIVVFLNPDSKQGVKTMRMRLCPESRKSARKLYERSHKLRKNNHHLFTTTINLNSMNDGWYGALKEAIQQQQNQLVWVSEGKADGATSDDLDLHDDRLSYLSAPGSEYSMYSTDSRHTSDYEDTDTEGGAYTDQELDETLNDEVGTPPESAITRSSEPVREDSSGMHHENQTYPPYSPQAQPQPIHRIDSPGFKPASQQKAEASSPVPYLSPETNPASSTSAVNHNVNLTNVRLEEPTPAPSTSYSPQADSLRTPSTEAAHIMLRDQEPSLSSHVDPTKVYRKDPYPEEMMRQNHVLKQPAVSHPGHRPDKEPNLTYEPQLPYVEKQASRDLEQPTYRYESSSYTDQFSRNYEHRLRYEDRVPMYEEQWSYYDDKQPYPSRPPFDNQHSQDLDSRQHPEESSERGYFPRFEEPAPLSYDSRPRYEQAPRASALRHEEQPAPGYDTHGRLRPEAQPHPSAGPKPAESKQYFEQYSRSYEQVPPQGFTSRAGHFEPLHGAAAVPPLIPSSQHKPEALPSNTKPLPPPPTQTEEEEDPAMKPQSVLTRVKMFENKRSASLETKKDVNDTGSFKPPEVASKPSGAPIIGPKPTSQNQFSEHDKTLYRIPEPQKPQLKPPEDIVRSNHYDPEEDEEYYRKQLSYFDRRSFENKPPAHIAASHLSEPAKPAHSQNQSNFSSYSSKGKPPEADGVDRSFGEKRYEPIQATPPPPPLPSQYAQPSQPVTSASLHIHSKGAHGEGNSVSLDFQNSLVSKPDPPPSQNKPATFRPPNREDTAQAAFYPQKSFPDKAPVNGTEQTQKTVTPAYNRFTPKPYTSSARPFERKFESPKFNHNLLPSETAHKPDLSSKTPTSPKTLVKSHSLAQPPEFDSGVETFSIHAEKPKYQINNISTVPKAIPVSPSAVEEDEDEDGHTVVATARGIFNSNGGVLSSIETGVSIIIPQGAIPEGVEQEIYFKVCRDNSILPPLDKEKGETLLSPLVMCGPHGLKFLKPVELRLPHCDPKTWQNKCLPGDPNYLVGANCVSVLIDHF
# Chain of UniProt Q5TEJ8 (Q5TEJ8 whole entry, looked up): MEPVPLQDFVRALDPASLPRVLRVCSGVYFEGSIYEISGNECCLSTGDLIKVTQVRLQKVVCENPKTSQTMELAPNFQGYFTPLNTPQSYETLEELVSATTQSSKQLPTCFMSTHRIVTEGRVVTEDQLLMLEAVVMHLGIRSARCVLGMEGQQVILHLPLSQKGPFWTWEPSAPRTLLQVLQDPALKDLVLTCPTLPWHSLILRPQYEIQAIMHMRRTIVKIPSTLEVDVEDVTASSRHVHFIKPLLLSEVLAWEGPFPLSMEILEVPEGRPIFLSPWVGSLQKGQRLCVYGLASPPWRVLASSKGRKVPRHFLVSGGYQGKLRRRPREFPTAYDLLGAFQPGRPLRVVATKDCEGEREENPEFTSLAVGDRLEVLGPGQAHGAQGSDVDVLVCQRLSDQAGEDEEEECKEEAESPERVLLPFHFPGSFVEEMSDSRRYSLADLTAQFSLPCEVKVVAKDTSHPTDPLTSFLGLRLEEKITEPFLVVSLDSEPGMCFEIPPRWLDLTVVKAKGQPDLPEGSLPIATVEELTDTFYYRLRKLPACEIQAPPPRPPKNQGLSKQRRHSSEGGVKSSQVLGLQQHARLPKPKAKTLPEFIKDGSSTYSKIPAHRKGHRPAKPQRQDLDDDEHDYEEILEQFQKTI
# Chain of UniProt Q6YHU6 (Q6YHU6 whole entry, looked up): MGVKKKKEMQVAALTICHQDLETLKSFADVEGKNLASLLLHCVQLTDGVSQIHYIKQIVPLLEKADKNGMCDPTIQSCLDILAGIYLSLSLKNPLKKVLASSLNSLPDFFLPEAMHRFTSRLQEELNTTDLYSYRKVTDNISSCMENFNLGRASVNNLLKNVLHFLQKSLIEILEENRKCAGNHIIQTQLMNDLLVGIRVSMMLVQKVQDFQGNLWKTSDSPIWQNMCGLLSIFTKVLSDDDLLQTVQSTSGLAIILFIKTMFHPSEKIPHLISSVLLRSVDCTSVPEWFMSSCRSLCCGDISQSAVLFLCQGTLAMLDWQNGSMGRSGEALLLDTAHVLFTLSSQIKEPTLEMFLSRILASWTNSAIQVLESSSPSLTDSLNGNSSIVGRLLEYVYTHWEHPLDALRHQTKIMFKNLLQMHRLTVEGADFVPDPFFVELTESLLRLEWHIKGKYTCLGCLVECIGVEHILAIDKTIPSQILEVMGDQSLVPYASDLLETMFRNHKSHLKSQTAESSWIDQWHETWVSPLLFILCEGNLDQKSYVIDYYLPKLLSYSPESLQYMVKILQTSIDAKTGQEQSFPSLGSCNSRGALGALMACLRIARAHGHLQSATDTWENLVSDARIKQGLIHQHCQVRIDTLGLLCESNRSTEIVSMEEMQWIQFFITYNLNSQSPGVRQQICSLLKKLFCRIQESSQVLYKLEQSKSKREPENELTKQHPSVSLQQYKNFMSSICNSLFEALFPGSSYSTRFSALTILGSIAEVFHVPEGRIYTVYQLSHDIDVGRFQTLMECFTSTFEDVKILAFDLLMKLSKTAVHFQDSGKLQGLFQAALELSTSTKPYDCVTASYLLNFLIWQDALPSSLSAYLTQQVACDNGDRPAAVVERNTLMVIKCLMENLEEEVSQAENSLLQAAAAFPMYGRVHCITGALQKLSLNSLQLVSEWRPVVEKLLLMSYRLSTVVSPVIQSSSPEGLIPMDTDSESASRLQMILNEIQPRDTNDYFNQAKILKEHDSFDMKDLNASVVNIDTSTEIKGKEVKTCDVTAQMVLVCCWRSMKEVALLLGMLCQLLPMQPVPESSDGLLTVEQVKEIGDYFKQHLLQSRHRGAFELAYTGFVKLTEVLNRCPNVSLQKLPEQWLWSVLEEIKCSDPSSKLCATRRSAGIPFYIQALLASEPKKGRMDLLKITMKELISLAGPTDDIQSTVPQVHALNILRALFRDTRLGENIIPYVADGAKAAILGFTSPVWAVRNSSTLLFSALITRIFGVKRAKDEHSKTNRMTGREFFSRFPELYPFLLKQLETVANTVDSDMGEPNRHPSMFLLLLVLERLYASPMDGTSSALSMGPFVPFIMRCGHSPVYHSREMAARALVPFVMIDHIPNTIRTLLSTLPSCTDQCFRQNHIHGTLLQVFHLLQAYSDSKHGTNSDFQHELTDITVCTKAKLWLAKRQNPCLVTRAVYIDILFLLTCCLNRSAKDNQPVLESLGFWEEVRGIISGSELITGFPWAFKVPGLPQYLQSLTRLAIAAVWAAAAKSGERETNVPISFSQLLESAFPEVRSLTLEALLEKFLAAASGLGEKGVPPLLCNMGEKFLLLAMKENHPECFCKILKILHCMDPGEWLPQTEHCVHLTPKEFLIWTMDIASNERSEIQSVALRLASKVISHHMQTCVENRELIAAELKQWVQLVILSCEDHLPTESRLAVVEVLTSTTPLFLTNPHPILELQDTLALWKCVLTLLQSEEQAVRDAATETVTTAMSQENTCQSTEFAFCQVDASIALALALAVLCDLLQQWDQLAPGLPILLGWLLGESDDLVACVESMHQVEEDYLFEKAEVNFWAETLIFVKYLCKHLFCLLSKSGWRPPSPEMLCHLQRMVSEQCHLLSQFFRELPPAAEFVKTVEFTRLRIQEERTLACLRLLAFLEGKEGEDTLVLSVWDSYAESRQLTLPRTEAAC
# Chain of UniProt Q8NG68 (Q8NG68 whole entry, looked up): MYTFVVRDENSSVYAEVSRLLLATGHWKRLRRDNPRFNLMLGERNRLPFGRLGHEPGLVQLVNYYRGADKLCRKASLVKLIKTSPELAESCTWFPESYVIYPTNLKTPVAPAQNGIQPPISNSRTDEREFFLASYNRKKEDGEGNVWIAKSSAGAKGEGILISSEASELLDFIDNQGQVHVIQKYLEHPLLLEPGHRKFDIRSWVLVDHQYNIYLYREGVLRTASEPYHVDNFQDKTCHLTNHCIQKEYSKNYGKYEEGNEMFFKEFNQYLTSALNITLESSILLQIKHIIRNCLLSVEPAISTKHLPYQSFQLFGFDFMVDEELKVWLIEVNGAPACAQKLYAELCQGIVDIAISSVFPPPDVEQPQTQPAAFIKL
# Chain of UniProt P04818 (P04818 whole entry, looked up): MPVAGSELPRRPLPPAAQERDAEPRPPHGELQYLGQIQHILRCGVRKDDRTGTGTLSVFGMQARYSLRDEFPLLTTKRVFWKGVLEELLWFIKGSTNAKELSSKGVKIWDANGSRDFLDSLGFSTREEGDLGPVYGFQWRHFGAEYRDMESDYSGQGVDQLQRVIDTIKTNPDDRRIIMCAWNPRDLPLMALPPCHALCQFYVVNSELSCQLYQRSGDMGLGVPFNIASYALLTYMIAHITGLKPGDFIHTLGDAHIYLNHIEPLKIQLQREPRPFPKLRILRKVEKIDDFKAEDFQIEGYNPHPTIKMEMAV
Target,log2 fold change (lapatinib),log2 fold change (pictilisib),log2 fold change (crizotinib),log2 fold change [1],log2 fold change (duvelisib),log2 fold change (gandotinib),log2 fold change (tozasertib),log2 fold change (doramapimod),log2 fold change (bafetinib),log2 fold change [2],log2 fold change (nilotinib),log2 fold change [3],log2 fold change (dasatinib),log2 fold change [4],log2 fold change [5],log2 fold change (quisinostat),log2 fold change (tipifarnib),log2 fold change [6],log2 fold change [7],log2 fold change [8]
TBC1D8B (UniProt Q0IIM8),0,-0.072,0.013,-0.229,0.007,0.176,-0.011,0.014,0.03,0.097,0.021,-0.035,0.01,0.015,-0.042,-0.061,0.036,0.034,-0.042,-0.034
TUBB4A (UniProt P04350),-0.095,-0.055,-0.001,-0.081,0.059,0.051,-0.138,-0.025,-0.026,-0.01,0.027,-0.026,0.003,-0.023,0.067,-0.196,0.027,0.085,0.011,0.023
THEMIS2 (UniProt Q5TEJ8),-0.052,0.029,-0.025,0.004,-0.026,-0.001,0.006,-0.042,-0.059,0.065,-0.096,0.06,-0.092,-0.144,0.059,0.03,-0.039,0.051,0.095,0.019
TXNRD2 (UniProt Q9NNW7),0,-0.017,0.003,-0.046,0.084,0.059,-0.042,-0.066,0.041,0.034,0.063,0.008,0.039,0.071,0.015,-0.017,-0.005,-0.023,-0.006,-0.05
TBL3 (UniProt Q12788),-0.022,-0.027,-0.017,-0.028,-0.009,-0.05,-0.008,-0.024,-0.019,0.04,-0.009,0.025,-0.013,0.016,0.011,-0.046,0.008,0.056,-0.032,-0.052
TYMS (UniProt P04818),-0.007,-0.017,0.002,0.003,0.018,0.058,0.011,-0.019,-0.005,-0.017,0.012,-0.032,-0.023,-0.015,0.01,-0.001,-0.02,0.034,0.015,-0.032
TUBA4A (UniProt P68366),-0.02,0.012,-0.048,-0.066,0.034,0.121,0.011,0.045,-0.028,0.035,0.036,-0.024,-0.09,-0.009,0.02,-0.024,-0.012,0.034,0.022,-0.003
TPM3 isoform 2 (UniProt P06753),-0.012,0.021,0.093,0.095,0.003,-0.169,0.067,0.02,0.055,-0.152,-0.048,0.019,0.012,-0.005,0.014,0.14,0.06,-0.024,-0.003,0.047
TJP1 isoform 2 (UniProt Q07157),-0.015,-0.028,0.016,-0.065,-0.014,0.075,-0.002,0.014,-0.062,0.111,-0.003,0.004,0.036,0.006,-0.013,-0.011,-0.005,-0.019,0.022,-0.041
TUBE1 (UniProt Q9UJT0),-0.008,-0.005,0.095,0.214,-0.01,-0.076,0.054,-0.034,-0.066,-0.029,0.036,-0.051,0.017,-0.046,-0.028,-0.037,0.029,0.064,0.007,0.025
TCAF2 (UniProt A6NFQ2),0.024,-0.017,-0.108,-0.02,0.004,-0.098,0.008,-0.03,-0.048,0.041,0.051,0.004,0.001,0.05,0.042,-0.061,-0.037,0.047,0.041,-0.011
THADA (UniProt Q6YHU6),-0.042,-0.06,-0.073,-0.041,-0.02,-0.064,-0.003,-0.002,-0.041,0.086,0.009,0.012,-0.048,0.008,0.027,-0.115,-0.011,0.053,0.007,0.002
UBP1 (UniProt Q9NZI7),0.049,-0.004,-0.202,0.206,-0.025,-0.01,-0.043,0.15,-0.029,-0.124,-0.019,-0.039,0.008,0.05,0.002,-0.125,-0.084,0.01,0.008,-0.058
TTL (UniProt Q8NG68),-0.015,-0.057,-0.067,0.096,0.356 (active),-0.033,-0.112,-0.011,-0.091,-0.048,-0.045,-0.082,-0.049,-0.062,0.056,-0.115,-0.008,0.017,0.018,0.03
TUBB2A (UniProt Q13885),0.009,0.011,-0.049,-0.016,-0.012,0.028,-0.011,0.004,0.026,-0.005,-0.005,-0.002,-0.049,-0.02,-0.001,-0.035,0.009,0.043,0.003,0.007
TTF2 (UniProt Q9UNY4),0.028,-0.048,-0.104,-0.052,0,0,0.019,0.053,-0.02,0.102,-0.008,-0.062,-0.012,-0.023,0.018,-0.042,0.004,0.02,0.019,-0.067
